Source: PubChem BioAssay (NCATS)
Results filed as inconclusive are left out. Active and inactive are the calls of the source. Unless noted, calls come from the whole dose curve; as a rule, active = well fitted curve in the direction sought with a large enough effect; inconclusive = small, poorly fitted or top-dose-only effect, or another doubt; inactive = no such curve, though single readings can be large; an effect the other way counts as inactive or inconclusive.

Columns and labels:
[1] = qHTS for differential inhibitors of proliferation of Plasmodium falciparum line 3D7 (AID 1876);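 note: parasite growth measured after three days of culture; 0% = vehicle wells and -100% = reference inhibitor wells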
[2] = qHTS for differential inhibitors of proliferation of Plasmodium falciparum line D10 (AID 1877);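 note: parasites grown with compound for 72 h before DNA staining; plate controls were vehicle wells for no effect and reference inhibitor wells for full effect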
[3] = qHTS for differential inhibitors of proliferation of Plasmodium falciparum line Dd2 (AID 1882); conditions: Potency: Plasmodium falciparum Dd2 proliferation inhibition;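 note: series mostly up to about 29 µM; compound exposure of 72 h on infected erythrocytes; plate controls were DMSO vehicle for no effect and 0.29 µM artemisinin for full effect; nearly all actives have a fitted effect of over 65% in size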
In short: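 SYBR Green I DNA fluorescence read-out, ex 485/em 535 nm. Signals were normalized to 0.29 uM artemisinin and DMSO wells, then corrected using vehicle-only plates flanking each stack. Parasite growth ran 72 h in erythrocytes before lysis.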

[4] = qHTS for differential inhibitors of proliferation of Plasmodium falciparum line W2 (AID 1883); conditions: Potency: Plasmodium falciparum W2 proliferation inhibition;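 note: parasites grown with compound for 72 h before lysis and staining; 0% = vehicle wells and -100% = control inhibitor wells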
[5] = qHTS for differential inhibitors of proliferation of Plasmodium falciparum line HB3 (AID 1886); conditions: Potency: Plasmodium falciparum HB3 proliferation inhibition;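 note: parasites grown with compound for 72 h before SYBR Green readout; plate controls were vehicle for no effect and reference inhibitor for full effect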
[6] = qHTS Assay for Modulators of Human Peripheral Myelin Protein 22 (PMP22) Expression/Activity (AID 1967; active = well fitted curve in the direction sought with a large enough effect in the signal ratio; the % refers to the signal ratio;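 note: 0% = untreated cells and 100% end not stated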)
In short: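 Mouse MSC80 Schwann cells carrying Pmp22 promoter–green click beetle luciferase plus EF-alpha–red luciferase control, dosed 24 h at 37 °C. Dual-filter luminescence, overlap-corrected; %Activity from green/red ratio normalised to untreated cells, concentration-response curves fitted.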

[7] = molecular target: Ferritin light chain (Equus caballus) (UniProt P02791); test: qHTS Validation Assay for Identification of Novel General Anesthetics (AID 2323); note: series mostly up to about 77 µM; % is set by controls: 0 for no effect and ±100 for the full control effect
Ferritin light chain (Equus caballus), sequence (P02791 2-175 limits assumed): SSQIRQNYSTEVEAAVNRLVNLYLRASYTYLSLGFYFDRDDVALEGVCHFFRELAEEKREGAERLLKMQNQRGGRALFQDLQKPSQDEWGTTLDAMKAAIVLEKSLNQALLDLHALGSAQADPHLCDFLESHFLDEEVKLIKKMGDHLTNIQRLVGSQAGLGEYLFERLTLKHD
In short: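 Horse-spleen apoferritin (10 uM) in PBS with 50% saturated 1-aminoanthracene; compounds pin-transferred, 10 min at room temperature. Fluorescence read at 380/535 nm, normalized to free 1-AMA and 1-AMA/apoferritin values; four-parameter Hill fit.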

[8] = molecular target: ATP-dependent DNA helicase Q1 (Homo sapiens) (UniProt P46063); test: qHTS Validation Assay for Inhibitors of RecQ-Like Dna Helicase 1 (RECQ1) (AID 2353);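 note: plate controls were DMSO vehicle for no effect and enzyme-free control for full effect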
ATP-dependent DNA helicase Q1 (Homo sapiens), sequence (P46063 whole entry, looked up): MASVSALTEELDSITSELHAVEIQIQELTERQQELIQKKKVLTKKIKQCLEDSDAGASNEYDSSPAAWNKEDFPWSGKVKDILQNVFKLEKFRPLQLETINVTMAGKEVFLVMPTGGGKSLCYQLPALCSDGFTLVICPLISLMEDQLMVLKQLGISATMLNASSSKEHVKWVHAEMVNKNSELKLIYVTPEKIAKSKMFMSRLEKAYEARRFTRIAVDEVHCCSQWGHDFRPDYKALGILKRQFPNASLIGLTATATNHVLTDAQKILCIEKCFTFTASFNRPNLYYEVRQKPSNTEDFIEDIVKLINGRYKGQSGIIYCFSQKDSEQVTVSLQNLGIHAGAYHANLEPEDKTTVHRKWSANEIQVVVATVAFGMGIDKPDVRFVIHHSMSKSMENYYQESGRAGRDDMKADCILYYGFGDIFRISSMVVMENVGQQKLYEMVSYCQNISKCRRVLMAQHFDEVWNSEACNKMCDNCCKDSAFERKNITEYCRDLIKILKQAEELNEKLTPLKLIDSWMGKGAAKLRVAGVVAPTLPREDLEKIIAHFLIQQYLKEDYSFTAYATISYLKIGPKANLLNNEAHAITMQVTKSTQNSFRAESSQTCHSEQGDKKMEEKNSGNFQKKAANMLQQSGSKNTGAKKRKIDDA
In short: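 50 nM RECQ1T1 preincubated 15 min with compound in Tris pH 8.0 buffer with MgCl2, DTT, Tween-20 and 2.5 ug/ml poly(dI-dC); started with 200 nM TAMRA/BHQ-2 forked duplex and 2 mM ATP. Unwinding read as fluorescence (525/598 nm), two reads 2 h apart.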

[9] = molecular target: RecQ-like DNA helicase BLM (Homo sapiens) (UniProt P54132); test: qHTS Validation Assay for Inhibitors of Bloom's syndrome helicase (BLM) (AID 2364);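 note: plate controls were DMSO vehicle for no effect and enzyme-free control for full effect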
RecQ-like DNA helicase BLM (Homo sapiens), sequence (P54132 whole entry, looked up): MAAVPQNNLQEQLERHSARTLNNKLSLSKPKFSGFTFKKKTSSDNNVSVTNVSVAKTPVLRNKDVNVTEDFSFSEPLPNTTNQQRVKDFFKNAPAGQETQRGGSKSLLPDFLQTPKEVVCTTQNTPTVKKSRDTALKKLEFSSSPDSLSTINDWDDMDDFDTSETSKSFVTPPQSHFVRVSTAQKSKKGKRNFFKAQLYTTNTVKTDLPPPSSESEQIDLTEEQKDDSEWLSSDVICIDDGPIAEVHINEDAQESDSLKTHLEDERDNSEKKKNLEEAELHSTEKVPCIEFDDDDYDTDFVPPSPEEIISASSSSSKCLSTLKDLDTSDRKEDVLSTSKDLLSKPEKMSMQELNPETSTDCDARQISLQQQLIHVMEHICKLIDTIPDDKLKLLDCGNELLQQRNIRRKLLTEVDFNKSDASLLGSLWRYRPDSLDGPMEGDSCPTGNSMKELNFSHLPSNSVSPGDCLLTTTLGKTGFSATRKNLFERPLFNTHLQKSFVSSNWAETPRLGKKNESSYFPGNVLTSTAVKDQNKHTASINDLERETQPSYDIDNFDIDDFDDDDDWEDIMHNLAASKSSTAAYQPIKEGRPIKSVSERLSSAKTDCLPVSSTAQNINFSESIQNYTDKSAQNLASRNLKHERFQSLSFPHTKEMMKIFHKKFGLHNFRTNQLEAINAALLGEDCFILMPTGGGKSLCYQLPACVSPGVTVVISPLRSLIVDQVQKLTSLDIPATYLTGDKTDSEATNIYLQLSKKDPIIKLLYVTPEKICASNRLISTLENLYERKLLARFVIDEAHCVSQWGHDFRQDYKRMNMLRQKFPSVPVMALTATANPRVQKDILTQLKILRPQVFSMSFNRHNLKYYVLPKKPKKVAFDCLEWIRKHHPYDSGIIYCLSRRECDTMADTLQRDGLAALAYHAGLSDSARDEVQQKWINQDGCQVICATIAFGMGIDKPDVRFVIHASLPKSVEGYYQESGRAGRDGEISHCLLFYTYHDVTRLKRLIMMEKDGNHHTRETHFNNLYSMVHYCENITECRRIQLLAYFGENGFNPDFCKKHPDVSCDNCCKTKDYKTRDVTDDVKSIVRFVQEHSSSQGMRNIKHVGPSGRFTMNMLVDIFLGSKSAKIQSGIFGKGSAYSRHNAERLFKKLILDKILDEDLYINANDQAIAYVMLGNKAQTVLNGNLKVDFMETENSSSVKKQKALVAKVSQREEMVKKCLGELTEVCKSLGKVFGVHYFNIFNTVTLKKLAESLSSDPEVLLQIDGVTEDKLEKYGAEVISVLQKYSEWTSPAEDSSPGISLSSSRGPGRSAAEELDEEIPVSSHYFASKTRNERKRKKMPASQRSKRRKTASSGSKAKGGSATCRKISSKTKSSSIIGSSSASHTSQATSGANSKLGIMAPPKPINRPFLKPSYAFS
In short: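 BLM 50 nM in 25 mM Tris-HCl pH 8.0, 5 mM NaCl, 2 mM MgCl2, 1 mM DTT, 0.01% Tween-20, 2.5 ug/ml poly(dI-dC); 15 min cpd preinc, RT. Start: 200 nM forked DNA + 2 mM ATP (final). TAMRA read, 2 reads 2 h apart.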

[10] = Validation screen for inhibitors of Lassa infection (AID 463096; calls by dose curve; note: % is set by controls: 0 for no effect and ±100 for the full control effect)
[11] = Validation screen for small molecules that induce DNA re-replication in MCF 10A normal breast cells (AID 463097); note: 0% is about no effect; nearly all actives have a fitted effect of over 60% in size
In short: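 MCF 10A cells exposed to compound 48 hr at 37 C, 5% CO2, then Hoechst-stained 40 min. Laser-scanning imaging of nuclear DNA content (405 nm ex, 500-530 nm em); re-replication scored as rise in nuclei with elevated fluorescence intensity.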

[12] = Quantitative high throughput screen for delayed death inhibitors of the malarial parasite plastid, 48 hour incubation (AID 488752); note: % is set by controls: 0 for no effect and ±100 for the full control effect; nearly all actives have a fitted effect of over 65% in size
In short: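 Erythrocytes infected with P. falciparum carrying an integrated firefly luciferase reporter (2% hematocrit, 0.1% parasitemia final) were exposed to compounds in RPMI 1640/0.5% Albumax for 48 h at 37 C, 5% CO2. Growth inhibition was scored as reduced luminescence.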

[13] = molecular target: M-phase phosphoprotein 8 (Homo sapiens) (UniProt Q99549); test: qHTS Validation Assay for Inhibitors for MPP8 Chromodomain Interactions with Methylated Histone Tails (AID 488949); note: top concentration of the series differs between compounds; % is set by controls: 0 for no effect and ±100 for the full control effect; nearly all actives have a fitted effect of over 55% in size
M-phase phosphoprotein 8 (Homo sapiens), sequence (Q99549 whole entry, looked up): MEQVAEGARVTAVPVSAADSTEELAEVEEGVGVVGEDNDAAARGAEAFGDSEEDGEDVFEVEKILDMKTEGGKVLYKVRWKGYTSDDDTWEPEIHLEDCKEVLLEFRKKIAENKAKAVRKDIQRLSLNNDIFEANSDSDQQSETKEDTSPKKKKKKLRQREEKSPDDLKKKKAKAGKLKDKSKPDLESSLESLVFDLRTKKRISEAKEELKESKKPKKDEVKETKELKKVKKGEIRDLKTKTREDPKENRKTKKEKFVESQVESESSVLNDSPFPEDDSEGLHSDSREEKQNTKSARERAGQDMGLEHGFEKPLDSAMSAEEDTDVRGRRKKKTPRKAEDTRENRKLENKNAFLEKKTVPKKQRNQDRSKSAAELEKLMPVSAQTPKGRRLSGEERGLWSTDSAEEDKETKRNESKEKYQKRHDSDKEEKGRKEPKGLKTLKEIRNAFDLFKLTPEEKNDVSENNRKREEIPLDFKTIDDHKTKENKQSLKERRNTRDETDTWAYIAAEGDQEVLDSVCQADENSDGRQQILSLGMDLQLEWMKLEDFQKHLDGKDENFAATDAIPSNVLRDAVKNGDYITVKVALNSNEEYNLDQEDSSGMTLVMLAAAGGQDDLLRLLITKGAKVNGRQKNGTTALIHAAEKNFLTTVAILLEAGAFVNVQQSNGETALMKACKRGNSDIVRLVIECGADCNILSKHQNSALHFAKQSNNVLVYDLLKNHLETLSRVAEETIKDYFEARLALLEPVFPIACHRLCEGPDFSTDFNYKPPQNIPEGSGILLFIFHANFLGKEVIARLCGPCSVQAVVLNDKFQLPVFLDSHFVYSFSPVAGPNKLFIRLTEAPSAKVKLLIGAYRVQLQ
In short: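 MPP8 (50 nM) was pre-bound to 50 nM biotinylated H3(1-18)K9me3 peptide in PBS pH 7.4 with 0.01% Tween-20. Compounds were then added for 30 min at room temperature, and complex disruption was read by AlphaScreen with streptavidin donor and nickel-chelate acceptor beads.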

[14] = molecular target: Transient receptor potential cation channel subfamily V member 1 (Homo sapiens) (UniProt Q8NER1); test: HTS Assay for Compounds that Act as Enhancers of the Vanilloid Receptor 1 (AID 488979); note: 0% is about no effect
Transient receptor potential cation channel subfamily V member 1 (Homo sapiens), sequence (Q8NER1 whole entry, looked up): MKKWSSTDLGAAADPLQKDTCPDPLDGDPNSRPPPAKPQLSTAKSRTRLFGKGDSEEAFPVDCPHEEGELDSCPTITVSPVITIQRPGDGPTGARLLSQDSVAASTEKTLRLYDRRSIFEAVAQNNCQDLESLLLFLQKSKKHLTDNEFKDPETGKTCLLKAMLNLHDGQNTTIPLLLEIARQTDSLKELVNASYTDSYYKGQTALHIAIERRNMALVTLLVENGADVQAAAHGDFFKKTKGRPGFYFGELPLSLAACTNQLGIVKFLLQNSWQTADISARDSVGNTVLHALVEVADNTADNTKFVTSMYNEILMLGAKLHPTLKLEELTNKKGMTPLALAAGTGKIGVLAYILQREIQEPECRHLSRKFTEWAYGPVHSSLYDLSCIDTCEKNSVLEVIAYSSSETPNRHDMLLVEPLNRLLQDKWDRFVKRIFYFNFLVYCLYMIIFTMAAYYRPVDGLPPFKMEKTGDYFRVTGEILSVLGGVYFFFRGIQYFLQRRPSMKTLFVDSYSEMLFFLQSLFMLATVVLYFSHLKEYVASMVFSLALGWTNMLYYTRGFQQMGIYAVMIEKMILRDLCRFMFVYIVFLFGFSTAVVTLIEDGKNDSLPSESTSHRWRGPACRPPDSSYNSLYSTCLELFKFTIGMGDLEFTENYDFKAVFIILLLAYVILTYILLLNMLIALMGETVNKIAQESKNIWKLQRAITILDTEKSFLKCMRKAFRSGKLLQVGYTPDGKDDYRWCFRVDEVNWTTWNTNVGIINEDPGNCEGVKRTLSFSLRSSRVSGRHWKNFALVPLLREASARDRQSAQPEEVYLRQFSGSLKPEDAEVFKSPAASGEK
In short: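 TRPV1-expressing cells loaded with Fluo-8 calcium dye; compounds added and calcium influx read kinetically for 3 min (agonist phase), then capsaicin at EC20 added and read 2 min more for enhancement. Fluorescence ex 480/em 520 nm.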

[15] = molecular target: Thyrotropin receptor (Homo sapiens) (UniProt P16473); test: qHTS Assay for Antagonists of the Thyroid Stimulating Hormone Receptor (AID 488980); note: series mostly up to about 58 µM; 0% is about no effect
In short: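 TSHR-transfected HEK293 cells (2000/well) in HEPES-buffered HBSS with 70 uM RO 20-1724 were stimulated with 4 nM TSH (EC80, final) in the presence of compound. cAMP was measured by HTRF competition after lysis and 30 min at RT.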

[16] = molecular target: Thyrotropin-releasing hormone receptor (Homo sapiens) (UniProt P34981); test: qHTS for Small Molecule Agonists and Allosteric Enhancers of Human TRH Receptor: Validation Screen for Agonists (AID 493127;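 active = calcium activation more than 3 SD above the typical response in the agonist read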;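 note: intracellular calcium rise by fluo-8 fluorescence before TRH EC20 addition; 0% is about no effect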); conditions: TRH receptor agonist cell assay; at 2 µM; stronger effect = higher value
Thyrotropin-releasing hormone receptor (Homo sapiens), sequence (P34981 whole entry, looked up): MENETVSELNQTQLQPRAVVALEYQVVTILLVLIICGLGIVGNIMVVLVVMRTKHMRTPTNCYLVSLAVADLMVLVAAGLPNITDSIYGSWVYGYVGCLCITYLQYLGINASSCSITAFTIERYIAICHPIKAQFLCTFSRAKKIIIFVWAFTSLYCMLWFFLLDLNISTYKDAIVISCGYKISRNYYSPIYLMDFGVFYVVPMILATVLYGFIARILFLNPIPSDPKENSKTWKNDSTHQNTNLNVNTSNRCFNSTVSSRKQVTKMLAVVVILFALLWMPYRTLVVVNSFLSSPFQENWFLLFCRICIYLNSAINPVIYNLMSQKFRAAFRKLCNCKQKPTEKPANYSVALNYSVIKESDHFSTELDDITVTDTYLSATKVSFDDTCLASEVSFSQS
In short: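 TRHR-expressing cells were plated overnight in serum-containing medium, then loaded with fluo-8 calcium dye at room temperature for 30 min–1.5 h. After a 10 s baseline, compound was pin-transferred and calcium fluorescence (ex 480/em 530) read kinetically for agonist response.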

[17] = molecular target: Galactokinase (Homo sapiens) (UniProt P51570); test: qHTS Validation Assay for Inhibitors of Human Galactokinase (GALK) (AID 493189); note: 0% is about no effect
Galactokinase (Homo sapiens), sequence (P51570 whole entry, looked up): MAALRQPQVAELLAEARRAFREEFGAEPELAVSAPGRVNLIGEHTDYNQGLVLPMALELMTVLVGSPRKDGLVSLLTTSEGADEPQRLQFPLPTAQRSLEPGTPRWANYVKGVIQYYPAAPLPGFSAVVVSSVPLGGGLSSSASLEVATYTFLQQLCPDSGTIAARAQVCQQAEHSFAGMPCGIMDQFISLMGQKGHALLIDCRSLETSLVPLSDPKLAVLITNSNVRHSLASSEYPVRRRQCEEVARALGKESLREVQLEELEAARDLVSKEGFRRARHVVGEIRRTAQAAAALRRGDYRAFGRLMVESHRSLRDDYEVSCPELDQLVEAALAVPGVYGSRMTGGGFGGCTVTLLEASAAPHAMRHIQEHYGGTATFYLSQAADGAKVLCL
In short: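 GALK (5 nM) with 35 uM ATP and 100 uM galactose in HEPES pH 8.0 with MgCl2, NaCl, DTT and BSA. Reaction ran 1 h at room temperature. Residual ATP read by Kinase-Glo Plus luminescence.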

[18] = molecular target: Voltage-gated inwardly rectifying potassium channel KCNH2 (Homo sapiens) (UniProt Q12809); test: qHTS Assay for Small Molecule Inhibitors of the Human hERG Channel Activity (AID 588834);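 note: top concentration of the series differs between compounds; % is set by controls: 0 for no effect and ±100 for the full control effect; lower thallium flux fluorescence means stronger hERG block; nearly all actives have a fitted effect of over 50% in size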
In short: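 U2OS cells BacMam-transduced with hERG, 2000 cells/well, compound ~10 min at 37 °C before stimulation buffer. FluxOR thallium flux fluorescence read kinetically on FDSS; decrease indicates block; AC50 from Hill fits.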

[19] = system: Zika virus NS2B-NS3 protease; test: Primary screen GU AMC qHTS for Zika virus inhibitors (AID 1347154);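 note: 0% = no-inhibitor control and -100% = no-enzyme control; nearly all actives have a fitted effect of over 70% in size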
In short: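 Unlinked Zika NS2B hydrophilic domain/NS3 protease domain noncovalent complex (25 nM final) in 10 mM Tris-HCl pH 8.0, 0.01% Tween 20, with AMC peptide substrate. Fluorescence (ex 340, em 450 nm) change over 15 min, room temperature; percent inhibition fitted to 4-parameter Hill equation.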

[20] = Primary qHTS for small molecule stabilizers of the endoplasmic reticulum resident proteome: Secreted ER Calcium Modulated Protein (SERCaMP) assay (AID 1508630); note: % is set by controls: 0 for no effect and ±100 for the full control effect
In short: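 GLuc-SERCaMP-expressing SH-SY5Y cells, pretreated 16 h with compound, are challenged with thapsigargin to empty ER calcium stores; after 4 h, coelenterazine is added directly to the medium and luminescence is imaged.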

COc1cc(CCN)ccc1O
inactive: Potency [1] | Potency [2] | Potency [3] | Potency [4] | Potency [5] | outcome [6] | outcome [7] | Potency [8] | Potency [9] | Potency [10] | Potency [11] | Potency [12] | Potency [13] | outcome [14] | outcome [15] | activation [16] -0.312% | outcome [17] | Potency [18] | Potency [19] | Potency [20]
